Measured values from PubChem BioAssay AID493122 (National Center for Advancing Translational Sciences (NCATS), 2011).
Active and inactive are the calls of the source. How the calls were made is not given here.

Experiment: Concentration response cycloheximide confirmation counterscreen for small molecule inhibitors of Shiga toxin
Conditions: protein synthesis reporter, cells; series mostly up to 76.6 µM

Structure (SMILES)	outcome
COc1ccccc1CNC(=O)c1csc2c1CCCC2	inactive
CC(=O)c1ccc(N2CCN(S(=O)(=O)c3ccc4c(c3)CC(C)N4C(C)=O)CC2)cc1 (stereo unspecified)	inactive
COc1ccc(C(C)(C)C)cc1NC(=O)c1ccc2c(c1)SC1=NS(=O)(=O)CCN12	inactive
CN(C)S(=O)(=O)c1ccc(C(=O)OCC(=O)c2ccc3c(c2)NC(=O)CO3)cc1	inactive
CN(C)S(=O)(=O)c1ccc(C(=O)Nc2ccc(CN3CCCC3)cc2)cc1	inactive
CC1CCC/C=C/C2CC(O)CC2C(O)/C=C/C(=O)O1 (stereo unspecified)	inactive
O=C(NC1CCCC1)c1cc(Cl)ccc1[N+](=O)[O-]	inactive
CCOC(=O)C1(CCCc2ccccc2)CCN(C(=O)CCn2cncn2)CC1	inactive
Cc1cccc(NC(=O)CCN2C(=O)c3ccccc3S2(=O)=O)c1C	inactive
CC(C)CNC(=O)c1noc2c1CCCC2	inactive
O=C(Nc1ccccc1)c1ccc[nH]1	inactive
O=C(CC(c1ccccc1)c1cc(Cl)ccc1O)N1CCCC1 (stereo unspecified)	inactive
CCn1c2ccccc2c2cc(NC(=O)c3cccc([N+](=O)[O-])c3)ccc21	inactive
CN(C(=O)c1ccc2c(=O)n3c(nc2c1)CCCCC3)c1ccccc1	inactive
C=CCNC(=O)c1ccc(C)c(Br)c1	inactive
Cc1cc(C(=O)COC(=O)CNS(=O)(=O)c2ccc3ccccc3c2)c(C)n1-c1ccccc1	inactive
